The assay has as its target T1, GST-Dm-Relish (Drosophila melanogaster, UniProt Q94527 99-473).
T1 sequence: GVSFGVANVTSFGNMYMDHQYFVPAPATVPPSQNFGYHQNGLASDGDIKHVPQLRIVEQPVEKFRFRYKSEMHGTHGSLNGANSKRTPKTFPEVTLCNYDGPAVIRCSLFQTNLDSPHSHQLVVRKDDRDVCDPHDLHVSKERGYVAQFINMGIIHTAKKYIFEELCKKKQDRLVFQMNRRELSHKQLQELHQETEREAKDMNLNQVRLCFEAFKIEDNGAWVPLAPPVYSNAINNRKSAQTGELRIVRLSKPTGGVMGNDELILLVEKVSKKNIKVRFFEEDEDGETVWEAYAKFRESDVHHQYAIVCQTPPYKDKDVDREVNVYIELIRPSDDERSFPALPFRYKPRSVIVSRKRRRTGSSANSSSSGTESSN
Description: protein-binding microarray (PBM); PBM: ~300 nM protein, 6 mM HEPES pH 7.8, 80 mM KCl, 0.5 mM EDTA, 0.5 mM EGTA, 6% glycerol, 35 ng/ul poly-dIdC, 1% milk, 1 h, room temperature; Ap Aiptasia and Nv Nematostella (sea anemones) / Co Capsaspora / Aq Amphimedon (sponge) / Dm Drosophila / Hu human; RHD is the Rel homology domain; high values mean tight binding. The following applies: dsDNA, one strand shown.
The sequence “CCGATTAACATCACGTACATTCCTGATGTTAATCGGGTCTTGATTCGCTTGACGCTGCTG” came in with a binding signal of 1.63 z-score.
Next, “CCGATTAACATCAGAGTAATTCCTGATGTTAATCGGGTCTTGATTCGCTTGACGCTGCTG”: 2.26 z-score.
On to “CCGATTAACATCACAAAAAATTTTGATGTTAATCGGGTCTTGATTCGCTTGACGCTGCTG”, for which the binding signal came to 2.12 z-score.
In turn, “CCGATTAACATCAAAATTCCAATTGATGTTAATCGGGTCTTGATTCGCTTGACGCTGCTG” gave a binding signal of 1.02 z-score.
Under “CCGATTAACATCAGTGTGCTTCTTGATGTTAATCGGGTCTTGATTCGCTTGACGCTGCTG” stands 1.67 z-score.
As to “CCGATTAACATCACCCGAGTGCGTGATGTTAATCGGGTCTTGATTCGCTTGACGCTGCTG”, the binding signal was determined as 1.01 z-score.
Next, “CCGATTAACATCACAACGGAATGTGATGTTAATCGGGTCTTGATTCGCTTGACGCTGCTG”: 1.37 z-score; “CCGATTAACATCACGGAATTCACTGATGTTAATCGGGTCTTGATTCGCTTGACGCTGCTG”: 2.4 z-score; “CCGATTAACATCAGGAATTACACTGATGTTAATCGGGTCTTGATTCGCTTGACGCTGCTG”: 3.55 z-score.
Under “CCGATTAACATCAAAAATTCCATTGATGTTAATCGGGTCTTGATTCGCTTGACGCTGCTG” stands 1.66 z-score; under “CCGATTAACATCAAAATTCCAGGTGATGTTAATCGGGTCTTGATTCGCTTGACGCTGCTG”, 1.13 z-score; under “CCGATTAACATCAGTAAACTCCATGATGTTAATCGGGTCTTGATTCGCTTGACGCTGCTG”, 1.1 z-score.
Sequence “CCGATTAACATCACTTAGTACGGTGATGTTAATCGGGTCTTGATTCGCTTGACGCTGCTG” had a binding signal of 1.1 z-score.
Under “CCGATTAACATCAAGTAATTTTCTGATGTTAATCGGGTCTTGATTCGCTTGACGCTGCTG” stands 1.86 z-score; under “CCGATTAACATCATAAAAAAAAATGATGTTAATCGGGTCTTGATTCGCTTGACGCTGCTG”, 1.27 z-score.
With “CCGATTAACATCAGGAAAACACATGATGTTAATCGGGTCTTGATTCGCTTGACGCTGCTG”, the binding signal was 2.56 z-score.
Next, “CCGATTAACATCAGGAAACTACATGATGTTAATCGGGTCTTGATTCGCTTGACGCTGCTG”: 5.23 z-score; “CCGATTAACATCAAATATTTTCCTGATGTTAATCGGGTCTTGATTCGCTTGACGCTGCTG”: 1.09 z-score; “CCGATTAACATCAATGGATTTCCTGATGTTAATCGGGTCTTGATTCGCTTGACGCTGCTG”: 1.12 z-score.
As to “CCGATTAACATCAGGAAATAACATGATGTTAATCGGGTCTTGATTCGCTTGACGCTGCTG”, the binding signal was 2.04 z-score.
“CCGATTAACATCAAGTACAACGGTGATGTTAATCGGGTCTTGATTCGCTTGACGCTGCTG” registered a binding signal of 1.44 z-score.
Next, “CCGATTAACATCACGGAATGTACTGATGTTAATCGGGTCTTGATTCGCTTGACGCTGCTG”: 1.8 z-score; “CCGATTAACATCAGTACATTCCATGATGTTAATCGGGTCTTGATTCGCTTGACGCTGCTG”: 2.01 z-score; “CCGATTAACATCAGGAATGTACATGATGTTAATCGGGTCTTGATTCGCTTGACGCTGCTG”: 4.12 z-score.
In the case of “CCGATTAACATCAAAATTCCATGTGATGTTAATCGGGTCTTGATTCGCTTGACGCTGCTG”, the binding signal was 1.36 z-score.
Turning to “CCGATTAACATCAAATAAATTCCTGATGTTAATCGGGTCTTGATTCGCTTGACGCTGCTG”, the binding signal was 1.27 z-score.
Under “CCGATTAACATCAGCGTGACTTTTGATGTTAATCGGGTCTTGATTCGCTTGACGCTGCTG” stands 1.47 z-score.
The sequence “CCGATTAACATCACAAAATTCCATGATGTTAATCGGGTCTTGATTCGCTTGACGCTGCTG” came in with a binding signal of 1.67 z-score.
Next, “CCGATTAACATCAGCATCCACGGTGATGTTAATCGGGTCTTGATTCGCTTGACGCTGCTG”: 1.01 z-score.
Next, “CCGATTAACATCACGTGTTTTCCTGATGTTAATCGGGTCTTGATTCGCTTGACGCTGCTG”: 1.04 z-score; “CCGATTAACATCAGGAATTTATATGATGTTAATCGGGTCTTGATTCGCTTGACGCTGCTG”: 1 z-score; “CCGATTAACATCACGTATTTTCCTGATGTTAATCGGGTCTTGATTCGCTTGACGCTGCTG”: 1.2 z-score.
Next, “CCGATTAACATCAGGAAATTCACTGATGTTAATCGGGTCTTGATTCGCTTGACGCTGCTG”: 1.48 z-score; “CCGATTAACATCAGGCGGTAAGGTGATGTTAATCGGGTCTTGATTCGCTTGACGCTGCTG”: 1.01 z-score; “CCGATTAACATCAGGAATTCACATGATGTTAATCGGGTCTTGATTCGCTTGACGCTGCTG”: 5.7 z-score.
“CCGATTAACATCAAAAAAATTACTGATGTTAATCGGGTCTTGATTCGCTTGACGCTGCTG” showed a binding signal of 3.61 z-score.
Under “CCGATTAACATCAGTGGTTACCATGATGTTAATCGGGTCTTGATTCGCTTGACGCTGCTG” stands 2.13 z-score.
Next, “CCGATTAACATCAAAAAACCGTTTGATGTTAATCGGGTCTTGATTCGCTTGACGCTGCTG”: 1.2 z-score; “CCGATTAACATCATGGTACTTGTTGATGTTAATCGGGTCTTGATTCGCTTGACGCTGCTG”: 1.26 z-score.

Source of the values: paper PMC5700166.
